Experimental data as given in PubChem BioAssay (Tox21).
Results filed as inconclusive are left out. Activity calls are given as the source filed them. Unless noted, the call rests on the fitted dose curve; in most records, active means well fitted curve in the direction sought with a large enough effect in the repeat runs; inconclusive means weak or mixed curves; inactive means no such curve, though single readings can be large; an effect the other way counts as inactive or inconclusive.

What was measured:
[1] = A CellTox Green Cytotoxicity Assay to monitor cytotoxicity in HEK293 cells - 32 hour (AID 1224881); further: nearly all actives have a fitted effect of over 40% in size
Outline: (§1)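 Read-out: fluorescence of a cell-impermeant cyanine dye staining DNA of dead cells, proportional to cytotoxicity. HEK293, 600 cells/well with reagent, compound (23 nL DMSO) added after 5 h; reads at 0, 8, 16, 24, 32, 40 h.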

[2] = A CellTox Green Cytotoxicity Assay to monitor cytotoxicity in HepG2 cells - 0 hour (AID 1224882); further: nearly all actives have a fitted effect of over 35% in size
Outline: (§2)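 HepG2, 600 cells/well premixed w/ CellTox Green; 5 h settle, 37 C/5% CO2; pintool cpd add (DMSO); 37 C, 40 h; fluorescence read at 0, 8, 16, 24, 32, 40 h.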

[3] = A CellTox Green Cytotoxicity Assay to monitor cytotoxicity in HepG2 cells - 32 hour (AID 1224883); further: nearly all actives have a fitted effect of over 50% in size
Outline: as §2

[4] = A CellTox Green Cytotoxicity Assay to monitor cytotoxicity in HEK293 cells - 8 hour (AID 1224884); further: nearly all actives have a fitted effect of over 35% in size
Outline: as §1

[5] = qHTS RealTime-Glo MT Cell Viability Assay in HepG2 cells - 16 hour (AID 1224885); further: nearly all actives have a fitted effect of over 50% in size
Outline: (§3)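 Real-time, nonlytic viability: 600 HepG2 cells/well mixed with NanoLuc enzyme plus prosubstrate; 5 h settle, compound (DMSO) added by pintool; luminescence monitored over 40 h at 37 C.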

[6] = qHTS RealTime-Glo MT Cell Viability Assay in HEK293 cells - 24 hour (AID 1224886); further: top concentration of the series differs between compounds; nearly all actives have a fitted effect of over 50% in size
Outline: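 Cells + reagent dispensed (600 cells/well, HEK293) → 5 h at 37 C/5% CO2 → 23 nL compound in DMSO pinned → 40 h at 37 C → luminescence read at 0, 8, 16, 24, 32, 40 h.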

[7] = qHTS RealTime-Glo MT Cell Viability Assay in HEK293 cells - 8 hour (AID 1224887); further: top concentration of the series differs between compounds; nearly all actives have a fitted effect of over 50% in size
Outline: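 Luminescence readout at each listed time point; HEK293, 600 cells/well, RealTime-Glo MT reagent added with cells; compounds pinned (23 nL in DMSO) after 5 h at 37 C; continuous culture at 37 C.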

[8] = A CellTox Green Cytotoxicity Assay to monitor cytotoxicity in HEK293 cells - 16 hour (AID 1224888); further: nearly all actives have a fitted effect of over 35% in size
Outline: as §1

[9] = qHTS RealTime-Glo MT Cell Viability Assay in HepG2 cells - 0 hour (AID 1224889); further: nearly all actives have a fitted effect of over 50% in size
Outline: as §3

[10] = A CellTox Green Cytotoxicity Assay to monitor cytotoxicity in HepG2 cells - 8 hour (AID 1224890); further: nearly all actives have a fitted effect of over 45% in size
Outline: as §2

[11] = qHTS assay to identify small molecule antagonists of the estrogen receptor alpha (ER-alpha) signaling pathway using the BG1 cell line in the presence of 0.1 nM 17-beta-estradiol - cell viability counter screen (AID 1259241); further: nearly all actives have a fitted effect of over 40% in size
Outline: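 Viability in VM7Luc4E2 cells after 22 hr compound exposure under 0.1 nM 17beta-estradiol stimulation, by CellTiter-Fluor.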

[12] = qHTS assay to identify small molecule antagonists of the androgen receptor (AR) signaling pathway using the MDA cell line in the presence of 0.5 nM R1881 - cell viability counter screen (AID 1259242); further: nearly all actives have a fitted effect of over 45% in size
Outline: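 Live-cell protease fluorescence, CellTiter-Fluor, 30 min at 37C. Cells: MDA-kb2, 3,000/well, preincubated 5 hr. Compounds plus 0.5 nM R1881 final, 16 hr, 37C, 0% CO2.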

[13] = molecular target: Estrogen receptor (Homo sapiens) (UniProt P03372); assay: qHTS assay to identify small molecule antagonists of the estrogen receptor alpha (ER-alpha) signaling pathway using the BG1 cell line in the presence of 0.1 nM 17-beta-estradiol (AID 1259244); further: nearly all actives have a fitted effect of over 50% in size
Outline: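 Luminescence after ONE-Glo (30 min, room temperature) measured ERE-luciferase activity in VM7Luc4E2 cells treated 22 h with compound and 0.1 nM final 17beta-estradiol as stimulator.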

[14] = qHTS assay to identify small molecule HDAC inhibitors (AID 1259364);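 further: wild-type HCT-116 cells with endogenous class I/II HDAC activity; top concentration of the series differs between compounds; nearly all actives have a fitted effect of over 45% in size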
Outline: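 HCT-116 (wild type), 1,500 cells/well, overnight; compound 2 hr 37C 5% CO2; HDAC-Glo I/II reagent 30 min RT; luminescence readout.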

[15] = qHTS assay to identify small molecule HDAC inhibitors - cell viability counter screen (AID 1259365)
Outline: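 Cytotoxicity was gauged in wild-type HCT-116 cells after a brief 2hr treatment with DMSO-dissolved compounds at 37C and 5% CO2, using CellTiter-Glo luminescence developed for 30min at room temperature.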

[16] = qHTS assay to identify small molecule agonists of the sonic hedgehog signaling (Shh) pathway (AID 1259368; calls by dose curve;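 further: NIH/3T3-derived 3T3Gli1-Luc cells carrying a stable Gli1-driven firefly luciferase reporter; series mostly up to about 92 µM; nearly all actives have a fitted effect of over 15% in size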)
Outline: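 Read-out: firefly luciferase luminescence from a Gli1 response element reporter stably integrated in NIH/3T3-derived 3T3Gli1-Luc cells, measured 30 min at room temperature after reagent addition. Compound exposure lasted 24 hr at 37 C, 5% CO2.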

[17] = qHTS assay to identify small molecule agonists of the sonic hedgehog signaling (Shh) pathway - cell viability counter screen (AID 1259366); further: nearly all actives have a fitted effect of over 50% in size
Outline: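 Stable Gli1-Luc NIH/3T3 clone, 2,000 cells/well. Compound exposure 24hr at 37C. Read-out: CellTiter-Fluor fluorescence.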

[18] = qHTS assay to identify small molecule antagonists of the sonic hedgehog signaling (Shh) pathway - cell viability counter screen (AID 1259367); further: nearly all actives have a fitted effect of over 55% in size
Outline: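 Cytotoxicity was assessed in parallel with Shh reporter activity by measuring live-cell protease fluorescence (CellTiter-Fluor) in NIH/3T3 cells stably carrying Gli1-Luc, treated with compound under conditioned medium stimulation for 23 hr plus 1 hr reagent incubation.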

[19] = qHTS assay to identify small molecule phospholipidosis (PLD) inducers (AID 1259344; active means well fitted curve in the direction sought with a large enough effect; an effect the other way counts as inactive or inconclusive)
Outline: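 Cells (HepG2, 900 per well) attach for 4 h, receive LipidTOX Red and compound together, incubate 24 h at 37 C, are fixed 30 min with paraformaldehyde/Hoechst, then imaged at one site per well.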

Measured: Potency

Sequence of Estrogen receptor (Homo sapiens) (P03372 whole entry, looked up): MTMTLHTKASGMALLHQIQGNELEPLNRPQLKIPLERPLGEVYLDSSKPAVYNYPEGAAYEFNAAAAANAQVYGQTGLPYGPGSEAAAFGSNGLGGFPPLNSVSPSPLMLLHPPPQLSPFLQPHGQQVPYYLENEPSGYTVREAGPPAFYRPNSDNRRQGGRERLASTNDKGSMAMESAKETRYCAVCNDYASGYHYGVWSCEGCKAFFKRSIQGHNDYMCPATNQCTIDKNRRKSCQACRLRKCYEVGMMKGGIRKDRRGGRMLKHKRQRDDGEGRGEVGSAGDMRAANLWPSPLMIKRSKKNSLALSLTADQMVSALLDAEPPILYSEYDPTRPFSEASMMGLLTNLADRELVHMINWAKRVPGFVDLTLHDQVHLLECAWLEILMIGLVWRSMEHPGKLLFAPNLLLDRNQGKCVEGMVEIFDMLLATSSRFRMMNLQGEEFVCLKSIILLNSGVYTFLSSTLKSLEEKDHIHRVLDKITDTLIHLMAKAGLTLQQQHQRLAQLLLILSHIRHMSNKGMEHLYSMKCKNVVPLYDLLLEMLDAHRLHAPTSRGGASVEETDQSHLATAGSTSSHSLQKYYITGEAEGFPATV

C[C@H]1C[C@H]2[C@@H]3CCC4=CC(=O)C=C[C@]4(C)[C@H]3C(=O)C[C@]2(C)[C@@]1(O)C(=O)CO
inactive: [1] | [2] | [3] | [4] | [5] | [6] | [7] | [8] | [9] | [10] | [11] | [12] | [13] | [14] | [15] | [16]

CCCCCCCCCCCCCCC(=O)O
inactive: [1] | [2] | [3] | [4] | [5] | [6] | [7] | [8] | [9] | [10] | [11] | [12] | [13] | [14] | [15] | [17] | [16]

Nc1ccn([C@@H]2O[C@H](CO)[C@@H](O)C2O)c(=O)n1 (some centres undefined)
inactive: [1] | [2] | [3] | [4] | [5] | [6] | [7] | [8] | [9] | [10] | [11] | [12] | [14] | [15] | [17] | [18] | [16]

CCO[Si](OCC)(OCC)c1ccccc1
inactive: [1] | [2] | [3] | [4] | [5] | [6] | [7] | [8] | [9] | [10] | [11] | [12] | [14] | [15] | [17] | [16]

O=C1CCCCCCCCCCCCCCO1
inactive: [1] | [2] | [3] | [4] | [5] | [6] | [7] | [8] | [9] | [10] | [11] | [12] | [14] | [15] | [17] | [18] | [16]

COc1cc(-c2ccc(=O)[nH]n2)ccc1OC(F)F
inactive: [1] | [2] | [3] | [4] | [5] | [6] | [7] | [8] | [9] | [10] | [11] | [12] | [19] | [14] | [15] | [18] | [16]

CCCCc1ccc2c(n1)[C@@H](c1ccc(OC)cc1C[C@H](C)C(=O)O)[C@H](C(=O)O)[C@H]2c1ccc2c(c1)OCO2
inactive: [1] | [2] | [3] | [4] | [5] | [6] | [7] | [8] | [9] | [10] | [11] | [12] | [13] | [14] | [15] | [18] | [16]

COc1cc(C(=O)NCc2ccc(OCCN(C)C)cc2)cc(OC)c1OC
inactive: [1] | [2] | [3] | [4] | [5] | [6] | [7] | [8] | [9] | [10] | [11] | [12] | [14] | [15] | [17] | [18]

O=Cc1cccc(Br)c1
inactive: [1] | [2] | [3] | [4] | [5] | [6] | [7] | [8] | [9] | [10] | [11] | [12] | [14] | [15] | [17] | [18] | [16]

CCCn1cc[n+](C)c1C
inactive: [1] | [2] | [3] | [4] | [5] | [6] | [7] | [8] | [9] | [10] | [11] | [12] | [14] | [15] | [17] | [18] | [16]

COCCOCC(OC)OC
inactive: [1] | [2] | [3] | [4] | [5] | [6] | [7] | [8] | [9] | [10] | [11] | [12] | [13] | [14] | [15] | [17] | [16]

COc1cccc(OC)c1C(=O)N[C@@H]1C(=O)N2[C@@H]1SC(C)(C)[C@@H]2C(=O)O
inactive: [1] | [2] | [3] | [4] | [5] | [6] | [7] | [8] | [9] | [10] | [11] | [12] | [19] | [14] | [15] | [17] | [18] | [16]

CCCCCCCCCCCCSC
inactive: [1] | [2] | [3] | [4] | [5] | [6] | [7] | [8] | [9] | [10] | [11] | [12] | [14] | [15] | [17] | [18] | [16]

NC(=O)Cc1cccc2ccccc12
inactive: [1] | [2] | [3] | [4] | [5] | [6] | [7] | [8] | [9] | [10] | [11] | [12] | [14] | [15] | [17] | [18] | [16]

O=[N+]([O-])c1ccc(/C=N\O)o1
inactive: [1] | [2] | [3] | [4] | [5] | [6] | [7] | [8] | [9] | [10] | [11] | [12] | [19] | [14] | [15] | [17] | [18] | [16]
